From PubChem BioAssay (NCATS)
Results filed as inconclusive are left out. Entries that show only a call come without a potency. Calls of active or inactive are those of the source. Calls follow the shape of the full dose curve.

Assay: Primary qHTS for inhibitors of SARS-S pseudo-typed particle cell entry (AID 1479145); also: nearly all actives have a fitted effect of over 45% in size; also: potency is read from the fitted curve at half-maximal effect
Settings: SARS-S pseudotyped particle cell entry, luciferase reporter; series mostly up to 57.1 µM
In the case of `CCCCOCCOC(=O)c1cccnc1`, the Potency was “inactive”.
For `CC[N+](CC)(CC)CCOc1cccc(OCC[N+](CC)(CC)CC)c1OCC[N+](CC)(CC)CC`, the Potency was “inactive”.
With `CC(C)=CCC/C(C)=C/CC/C(C)=C/CCC(=O)OC/C=C(\C)CCC=C(C)C` the Potency was “inactive”.
In the case of `COC(=O)c1cccnc1`, the Potency was “inactive”.
In the case of `CC[C@@]1(O)C(=O)OCc2c1cc1n(c2=O)Cc2c-1nc1ccccc1c2/C=N/OC(C)(C)C`, the Potency was “inactive”.
In the case of `CC(C)(C)NCC(O)COc1ccccc1OCC1CCCO1` (stereo unspecified), the Potency was “inactive”.
For `Cc1cnc(NC(=O)C2=C(O)c3ccccc3S(=O)(=O)N2C)s1`, the Potency was “inactive”.
For `CN1C(CSCC(F)(F)F)Nc2cc(Cl)c(S(N)(=O)=O)cc2S1(=O)=O` (stereo unspecified), the Potency was “inactive”.
In the case of `N#C[C@H]1C[C@H]2C[C@@H]2N1C(=O)[C@@H](N)C12CC3CC(CC(O)(C3)C1)C2`, the Potency was “inactive”.
For `CC(=O)OCC1=C(C(=O)O)N2C(=O)[C@@H](NC(=O)Cc3cccs3)[C@H]2SC1`, the Potency was “inactive”.
In the case of `C/C(=C(\CCO)SS/C(CCO)=C(\C)N(C=O)Cc1cnc(C)nc1N)N(C=O)Cc1cnc(C)nc1N`, the Potency was “inactive”.
With `CCCCCCCN(CC)CCCC(O)c1ccc(NS(C)(=O)=O)cc1` (stereo unspecified) the Potency was “inactive”.
In the case of `O=C(CCOCCOCCOCCOCCC(=O)Nc1c(I)cc(I)c(C(=O)O)c1I)Nc1c(I)cc(I)c(C(=O)O)c1I`, the Potency was “inactive”.
With `CCC(=O)c1c(O)cc(O)cc1O` the Potency was “inactive”.
In the case of `COc1cccc2c1C(=O)c1c(O)c3c(c(O)c1C2=O)C[C@@](O)(C(=O)CO)C[C@@H]3O[C@H]1C[C@H](N)[C@@H](O)[C@H](C)O1`, the Potency was 10 µM (active).
In the case of `CN(CC1(C)CCCO1)S(=O)(=O)c1ccc(Cl)c(S(N)(=O)=O)c1` (stereo unspecified), the Potency was “inactive”.
With `CC(C)=CCC1C(=O)N(c2ccccc2)N(c2ccccc2)C1=O` the Potency was “inactive”.
With `COCC(=O)Nc1c(I)c(C(=O)NCC(O)CO)c(I)c(C(=O)N(C)CC(O)CO)c1I` (stereo unspecified) the Potency was “inactive”.
With `COC(=O)C1=C(C)NC(C)=C(C(=O)OCCc2ccc(N3CCN(C(c4ccccc4)c4ccccc4)CC3)cc2)C1c1cccc([N+](=O)[O-])c1` (stereo unspecified) the Potency was “inactive”.
In the case of `NCC(=O)CCC(=O)O`, the Potency was “inactive”.
In the case of `CCCCCCCCCCCCCCCCO`, the Potency was “inactive”.
In the case of `C[C@]12CC[C@H]3[C@@H](CCC4=CC(=O)CC[C@@H]43)[C@@H]1CC[C@@H]2OC(=O)CCc1ccco1`, the Potency was “inactive”.

Assay: Primary qHTS for Huh7 cytotoxicity: counterscreen for inhibitors of MERS-S pseudotyped particle cell entry (AID 1479147)
Settings: cell viability read-out; series mostly up to 57.1 µM
For `COc1ccc2cccc(CCNC(C)=O)c2c1`, the Potency was “inactive”.
With `CCOP(=S)(OCC)Oc1ccc2c(C)c(Cl)c(=O)oc2c1` the Potency was “inactive”.
For `NNC(=O)c1ccncc1`, the Potency was “inactive”.
In the case of `Cc1ccccc1C(=O)N1CC/C(=N\OS(=O)(=O)O)c2ccc(Cl)cc21`, the Potency was “inactive”.
For `CN1C(=O)OC(C)(C)C1=O`, the Potency was “inactive”.
For `CCOc1cc(OCC)c(C(=O)CCC(=O)O)cc1OCC`, the Potency was “inactive”.
With `COc1ccc(C2C(=O)c3ccccc3C2=O)cc1` the Potency was “inactive”.
In the case of `NC(=O)NC(=O)Cc1ccccc1`, the Potency was “inactive”.
For `CC(C)(C)NCC(O)COc1cccc2c1C[C@H](O)[C@H](O)C2` (stereo partly specified), the Potency was “inactive”.
In the case of `O=C(O)CCCCCCCC(=O)O`, the Potency was “inactive”.
For `COc1ccc(C2CNC(=O)C2)cc1OC1CCCC1` (stereo unspecified), the Potency was “inactive”.
With `OCCOCCN1CCN(C2=Nc3ccccc3Sc3ccccc32)CC1` the Potency was “inactive”.
With `C[C@@H](N)[C@@H](O)c1ccccc1` the Potency was “inactive”.
In the case of `CCCCOCCOC(=O)c1cccnc1`, the Potency was “inactive”.
In the case of `CC[N+](CC)(CC)CCOc1cccc(OCC[N+](CC)(CC)CC)c1OCC[N+](CC)(CC)CC`, the Potency was “inactive”.
With `CC(C)=CCC/C(C)=C/CC/C(C)=C/CCC(=O)OC/C=C(\C)CCC=C(C)C` the Potency was “inactive”.
With `COC(=O)c1cccnc1` the Potency was “inactive”.
For `CC[C@@]1(O)C(=O)OCc2c1cc1n(c2=O)Cc2c-1nc1ccccc1c2/C=N/OC(C)(C)C`, the Potency was “inactive”.
For `CC(C)(C)NCC(O)COc1ccccc1OCC1CCCO1` (stereo unspecified), the Potency was “inactive”.
For `Cc1cnc(NC(=O)C2=C(O)c3ccccc3S(=O)(=O)N2C)s1`, the Potency was “inactive”.
For `CN1C(CSCC(F)(F)F)Nc2cc(Cl)c(S(N)(=O)=O)cc2S1(=O)=O` (stereo unspecified), the Potency was “inactive”.
In the case of `N#C[C@H]1C[C@H]2C[C@@H]2N1C(=O)[C@@H](N)C12CC3CC(CC(O)(C3)C1)C2`, the Potency was “inactive”.
With `CC(=O)OCC1=C(C(=O)O)N2C(=O)[C@@H](NC(=O)Cc3cccs3)[C@H]2SC1` the Potency was “inactive”.
For `C/C(=C(\CCO)SS/C(CCO)=C(\C)N(C=O)Cc1cnc(C)nc1N)N(C=O)Cc1cnc(C)nc1N`, the Potency was “inactive”.
With `CCCCCCCN(CC)CCCC(O)c1ccc(NS(C)(=O)=O)cc1` (stereo unspecified) the Potency was “inactive”.
In the case of `O=C(CCOCCOCCOCCOCCC(=O)Nc1c(I)cc(I)c(C(=O)O)c1I)Nc1c(I)cc(I)c(C(=O)O)c1I`, the Potency was “inactive”.
For `CCC(=O)c1c(O)cc(O)cc1O`, the Potency was “inactive”.
For `CN(CC1(C)CCCO1)S(=O)(=O)c1ccc(Cl)c(S(N)(=O)=O)c1` (stereo unspecified), the Potency was “inactive”.
For `CC(C)=CCC1C(=O)N(c2ccccc2)N(c2ccccc2)C1=O`, the Potency was “inactive”.
With `COCC(=O)Nc1c(I)c(C(=O)NCC(O)CO)c(I)c(C(=O)N(C)CC(O)CO)c1I` (stereo unspecified) the Potency was “inactive”.
In the case of `COC(=O)C1=C(C)NC(C)=C(C(=O)OCCc2ccc(N3CCN(C(c4ccccc4)c4ccccc4)CC3)cc2)C1c1cccc([N+](=O)[O-])c1` (stereo unspecified), the Potency was “inactive”.
For `NCC(=O)CCC(=O)O`, the Potency was “inactive”.
With `CCCCCCCCCCCCCCCCO` the Potency was “inactive”.
In the case of `C[C@]12CC[C@H]3[C@@H](CCC4=CC(=O)CC[C@@H]43)[C@@H]1CC[C@@H]2OC(=O)CCc1ccco1`, the Potency was “inactive”.
